Source: PubChem
The sample as a whole holds a higher share of hits than the screen did.
Pf Dd2 inh = blocks in vitro growth of P. falciparum Dd2. P. falciparum Dd2 growth, SYBR Green, 72 h. Potency, µM (top dose mostly 28.9 µM), usual class: inhibitors. 120,000 compounds, 4.3% hits. AID 1347417; active = well fitted inhibition curve with a large enough effect; also: nearly all actives have a fitted effect of over 65% in size
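Readout: SYBR Green fluorescence, 485 nm excitation, 535 nm emission, after ~16 h lysis at 37C. Before that, Dd2-infected red cells (2.5% hematocrit) grew 72 h with compound, 29 uM top final concentration.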
Numbers stand for hits; – = inactive; [ ] = dose if it differs, or a comment.

SMILES | Pf Dd2 inh
CCN(CC)Cc1cnc2c(C(=O)NCc3cnn4cccnc34)cnn2c1 | –
COCCOC1CCOC2(CCN(C(=O)c3ccc(OC)c(OC)c3)CC2)C1 (stereo not given) | –
O=C(C[C@@H]1C[C@H]2O[C@H](CNCc3ccccc3Cl)[C@@H](O)[C@H]2O1)N1CCOCC1 | –
COc1cc(NC(=O)Cn2c(N3CCN(c4ccccc4)CC3)nc(C)cc2=O)cc(OC)c1 | 6.31µM
CC(C)(C)CC(=O)N1CC[C@H]2COC(=O)N2c2cc(F)ccc2C1 | –
O=C(N[C@@H](Cn1ccc(=O)[nH]c1=O)C(=O)O)C1CCCCC1 | –
O=C([C@@H]1C[C@H](Oc2ccccc2)CN1C(=O)Cc1c[nH]c2ccccc12)N1CCOCC1 | –
Cc1ccc(N2CCC3(CCCN3Cc3ccc(C4CCCO4)s3)CC2)nn1 (stereo not given) | –
Cc1cccc(NC(=O)C2c3ccccc3C(=O)N(CC(C)C)C23CCCC3)n1 (stereo not given) | 3.5µM
Cc1ccc(C(=O)Nc2cccc3cccnc23)cc1Cl | –
COc1ccc(-c2cnc(Nc3cc(F)cc(N4CCOCC4)c3)c3c2CCO3)cn1 | 11µM
N#Cc1ccc(C(=O)NC2CCCN(c3cc(-c4ccc(Cl)cc4)[nH]n3)C2)cc1 (stereo not given) | –
Cn1nccc1C(=O)N1C[C@@H]2CCCN3CCC[C@@H]([C@H]23)[C@H]1CCCC(=O)NCc1ccccc1 | –
Cc1cccc(-n2c(-c3ccco3)nc3c(cnn3-c3ccc(F)cc3)c2=O)c1 | –
CCCNC(=O)CC1Sc2ncccc2N(CC)C1=O (stereo not given) | –
CCc1ccc(Nc2sc(C(=O)c3ccc(F)cc3)c(N)c2S(=O)(=O)c2ccccc2)cc1 | 8.91µM
O=C(c1ccco1)n1nc(-c2ccc(Cl)cc2)nc1NCc1ccc(F)cc1 | –
Fc1ccc(-c2cnc3n2C[C@H](CNC2CCOCC2)OC3)cc1 | –
CCOC(=O)C[C@@H]1C[C@@H](C(C)C)[C@H](CNC(=O)c2ccc(C#N)cc2)C=C1C | –
O=[S+]1([O-])NCC2(CCCN(Cc3ccc(F)cc3)C2)Nc2ccccc21 (stereo not given) | –
Cc1ccccc1-n1c(SCc2ccc(Cl)cc2)nc2[nH]ncc2c1=O | 10µM
COc1ccc(-c2nc(CN3CCC(C(=O)NCCc4ccccc4)CC3)c(C)o2)cc1OC | –
O=C1CCC2(CCCO2)CCN1Cc1cccc(F)c1F (stereo not given) | –
O=C(Cc1ccc(Cl)cc1)NCC1COc2ncncc2C(=O)N1Cc1ccccc1 (stereo not given) | –
OCc1ccc(CN2CC[C@@H](c3ccc4ccccc4c3)[C@H](O)C2)o1 | –
SMILES | Pf Dd2 inh
Cc1ccc(N(CC(O)Cn2c3ccccc3c3ccccc32)S(=O)(=O)c2ccc(F)cc2)cc1 (stereo not given) | 13µM
O=C(Nc1ccccc1)N[C@H]1[C@H](O)[C@@H](N2CCC(Cc3ccccc3)CC2)[C@@H]2OC[C@H]1O2 | –
Cc1cccc(OCC(=O)N2CC(C(=O)NC3CCCCC3)C3(CCOCC3)C2)c1 (stereo not given) | –
COc1ccc(OC)c(CN2CCN(Cc3ccccc3F)C(CCO)C2)c1 (stereo not given) | –
COc1ccc(-n2nc(C3CCN(Cc4ccc(F)cc4)CC3)[nH]c2=O)cc1 | –
O=C(C1CC1)N1CCC(OC2CCN(Cc3cccnc3)CC2)CC1 | –
COc1ccc(CCN(Cc2ccccc2F)CC2(O)CCCNC2)cc1 (stereo not given) | 13µM
CC1CCc2c(sc(NC(=O)Cc3ccccc3)c2C(=O)Nc2ccc(Cl)cc2)C1 (stereo not given) | 10µM
N#Cc1cccc(CN2C[C@H](O)C[C@H]2c2nc(CS(=O)(=O)c3ccc(F)cc3)no2)c1 | –
COCCNC(=O)c1ccc2c(c1)N(Cc1cc(C)ccc1C)C(=O)c1ccccc1S2=O (stereo not given) | –
Cc1ccc(C(=O)NCCOc2nonc2C)cc1N1CCNC1=O | –
CN(C)c1ccc(CN(C)C2CCOc3ccccc32)cc1 (stereo not given) | –
CC[C@H]1CN(C(C)=O)CC[C@H]1CC(=O)NC1CC1 | –
COc1ccc(C(=O)N2CC[C@H]3COC(=O)N3c3cc(F)ccc3C2)cc1 | –
CCN(CC1CCCN(CCc2cccc(OC)c2)C1)C(=O)CN1CCCC1=O (stereo not given) | –
COc1ccc(C)cc1NC(=O)N1CCCC2(C1)Nc1cccnc1NC2=NC1CCCC1 (stereo not given) | 1.26µM
O=C(CCc1ccccc1)N(Cc1cccnc1)c1nc2c(F)cccc2s1 | –
O=C(c1ccccc1F)N1CCC(O)(c2csc(CN3CCc4ccccc4C3)n2)CC1 | 3.16µM
CCOc1c(Br)cc(C2CC(=O)Nc3cc4c(cc32)OCO4)cc1OC (stereo not given) | 3.2µM
Cc1ccc(NC(=O)Cn2cccc2-c2nc(-c3ccc4c(c3)OCO4)no2)c(Cl)c1 | –
COCCNC(=O)N1CCC(c2cc(-c3ccc(F)cc3)n[nH]2)CC1 | –[5.79 µM]
NCCCC(=O)N1CCCC2(Cc3ccccc3CN2C(=O)Cc2cccc(Cl)c2)C1 (stereo not given) | –
COc1cccc(C2C(C(=O)Nc3ccc(Cl)cc3)=C(C)Nc3nc4ccccc4n32)c1 (stereo not given) | –
CNC(=O)[C@@H]1CCCC[C@@H]1c1nc(-c2ccncc2)nn1CCO | –
CCN(CC)[C@H]1C[C@@H](Cc2cc(CCO)on2)C1(C)C | –
SMILES | Pf Dd2 inh
Cc1ccccc1Nc1c(-c2cccnc2)nc2cccc(C)n12 | –
CNC(=O)[C@@H]1CN(Cc2ccc(Br)o2)C[C@H]1c1nc(COC)no1 | –
COCCNC(=O)C1CCN(C(=O)c2ncn3c2COC(c2ccc(F)cc2)C3)CC1 (stereo not given) | –
Cn1ccc(C(=O)N2CCC3(CC2)OC(=O)N(Cc2ccccc2)C3(C)c2ccccc2)n1 (stereo not given) | –
O=C(NCc1ccc2c(c1)OCO2)c1nc(-c2ccc(Cl)cc2Cl)c2ccccn12 | –
COc1cccc(NC(=O)C2CCCN(Cc3cccnc3)CCC(=O)NCC2)c1 (stereo not given) | –
O=C(C1CC=CCC1)N1CCC(C2CCNC2)CC1 (stereo not given) | –
Cc1ncc2n1C(=O)N(C1CCN(Cc3cccnc3)CC1)C2 | –
CCOC(=O)c1ccc(N2C(=O)c3[nH]nc(-c4ccc(OC)cc4)c3C2c2ccc(C)cc2)cc1 (stereo not given) | 8.91µM
O=[S+]([O-])(c1ccccc1)N1CC2(COCCN(Cc3ccsc3)C2)C1 | –
O=C(NCc1ccco1)C1CCN(C(=O)c2ncn3c2COC(c2ccccc2)C3)CC1 (stereo not given) | –
COCC1CN(C(=O)NCc2cccc(OC)c2)CC12CCNCC2 (stereo not given) | –
O=C(c1cc(F)ccc1Cl)N1C[C@@H](CO)[C@H](c2ccccn2)C1 | –
COc1ccc(-c2cc3ccc(O)c(CN4CCCC(C)C4)c3oc2=O)cc1 (stereo not given) | 1µM
COc1ccccc1NC(=O)N1CCc2cc(OC)c(OC)cc2C1CNC(=O)c1ccco1 (stereo not given) | 7.1µM
COc1ccccc1N1CCN(C(CNC(=O)C(=O)NCCN(C)C)c2cccnc2)CC1 (stereo not given) | –
O=C(Nc1ccc(Cl)cc1)c1cc(S(=O)(=O)N2CCc3ccccc32)ccc1F | –
O=C(Cc1ccsc1)N1CCC(n2cc(-c3nc(-c4ccccc4)no3)nn2)C1 (stereo not given) | –
CCCNC(=O)c1ccc2nc(CCc3ccccc3)oc2c1 | –
CC(C)(C)c1ccnc(N[C@H]2CO[C@H]3[C@@H]2OC[C@@H]3NC(=O)NCc2ccccc2)n1 | 5.01µM
